Test results published in PubChem BioAssay AID1903 (Southern Research Specialized Biocontainment Screening …, 2009).
Screen size: about 310,000 compounds; about 1,200 (0.39%) were called active. The rule behind the calls is not given here. Not all results are given here. Measured potencies and affinities stand elsewhere.

Target: Large T antigen (Simian virus 40) (UniProt P03070)
Test: TAg ATPase/helicase activity blockers – biochemical (AID 1903)
Conditions: SV40 large T antigen ATPase/helicase inhibition assay; at 20 µM; stronger effect = higher value

Sequence of Large T antigen (Simian virus 40) (P03070 whole entry, looked up): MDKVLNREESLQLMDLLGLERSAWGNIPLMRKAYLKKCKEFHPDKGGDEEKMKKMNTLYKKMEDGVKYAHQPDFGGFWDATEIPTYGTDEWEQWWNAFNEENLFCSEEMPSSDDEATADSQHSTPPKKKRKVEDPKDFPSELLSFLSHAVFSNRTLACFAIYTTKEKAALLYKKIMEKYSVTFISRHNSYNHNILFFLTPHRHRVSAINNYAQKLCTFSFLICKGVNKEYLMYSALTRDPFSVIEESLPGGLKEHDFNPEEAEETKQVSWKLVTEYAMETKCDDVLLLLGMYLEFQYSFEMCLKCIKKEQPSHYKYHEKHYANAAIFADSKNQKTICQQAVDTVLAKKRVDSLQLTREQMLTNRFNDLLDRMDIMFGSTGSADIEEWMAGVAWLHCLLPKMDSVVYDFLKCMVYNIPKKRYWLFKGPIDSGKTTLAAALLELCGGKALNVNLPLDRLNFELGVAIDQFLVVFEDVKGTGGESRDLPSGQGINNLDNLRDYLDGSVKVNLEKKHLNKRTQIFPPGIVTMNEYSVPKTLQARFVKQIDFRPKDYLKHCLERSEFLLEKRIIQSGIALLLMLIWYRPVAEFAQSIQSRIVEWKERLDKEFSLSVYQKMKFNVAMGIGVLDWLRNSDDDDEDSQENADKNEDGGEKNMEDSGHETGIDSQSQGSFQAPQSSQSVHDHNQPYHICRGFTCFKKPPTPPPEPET

inhibition, inactive:
CCn1c(CNC(=O)c2ccco2)nnc1SCC(=O)Nc1ccc(Br)cc1F 3.84%, CCN(CC)S(=O)(=O)c1ccc(Cl)c(NC(=O)COc2ccc(OC)cc2)c1 21.5%, COc1ccccc1Cn1cccc1C=O -6.2%, Cc1ccc(CCNC(=O)C2CCC(=O)N2Cc2ccc(F)cc2)cc1 (configuration not stated) 8.48%, C/C(=N\O)c1ccc2[nH]ccc2c1 8.8%, CC(=O)Nc1ccc2[nH]ccc2c1 18.6%, O=C(NCC1CCCO1)C(=O)N/N=C/c1ccc(O)c(Cl)c1 (configuration not stated) 30.4%, COc1cc(/C=N/NC(=O)C(=O)NCc2ccco2)cc(Cl)c1O 28.7%, COc1ccc(/C=N/NC(=S)NCC2CCCO2)cc1 (configuration not stated) 7.07%, Oc1c(Br)cc(/C=N/NC(=S)NCC2CCCO2)cc1Br (configuration not stated) 27.3%, COc1cccc(/C=N/NC(=O)CNC(=O)c2ccco2)c1O 23.9%, COc1cc(/C=N/NC(=O)C(=O)NCC2CCCO2)cc(Cl)c1O (configuration not stated) 22.2%, COc1cc(/C=N/NC(=O)C(=O)NCc2ccco2)cc(Br)c1O 29.1%, O=C(CNC(=O)c1ccco1)N/N=C/c1ccc(O)c([N+](=O)[O-])c1 -0.16%, COc1ccc(OC)c(S(=O)(=O)N2CCC(C(=O)NC3CCCC3)CC2)c1 8.53%, NC(=O)CC(NC(=O)Cc1cccc2ccccc12)c1ccc(NC2CC3CCC2C3)c([N+](=O)[O-])c1 (configuration not stated) 17.8%, O=C(CCn1c(=O)oc2ccccc21)N1CCN(c2ccc(F)cc2)CC1 2.5%, COC(=O)C1=C(C)NC(=O)NC1c1ccco1 (configuration not stated) 8.25%, C=CCOc1ccc(Oc2cc(C)nc(SC)n2)nn1 19.1%, CCCOC(=O)c1cccc(NC(=O)C(C)(C)C)c1 -1.32%, O=C(CNC(=S)N(Cc1ccccc1Cl)C1CCCC1)NCCN1CCOCC1 3.17%, COc1cccc(O)c1CN1CCCC(C(=O)c2cccc(C(F)(F)F)c2)C1 (configuration not stated) 4.62%, Cn1c(=O)c([N+](=O)[O-])c(NCC(O)c2ccccc2)c2ccccc21 (configuration not stated) 21.3%, Cn1c(=O)[nH]c(=O)c2c1nc(CN1CCN(c3cccc(Cl)c3)CC1)n2CCc1ccccc1 1.29%, COc1ccc(-c2c(C#N)c(N)n(N)c(=O)c2C#N)cc1Cl 3.3%, O=C1/C(=C/c2ccncc2)N=C2CCCCCN12 18.3%, CN(C)c1ccc(/C=c2\sc3n(c2=O)CCCN=3)cc1 7.47%, COc1ccc(/C=C2/N=C3CCCCCN3C2=O)cc1 4.2%, COc1ccc(/C=C2\N=C3CCCCCN3C2=O)cc1OC 13.5%, COc1ccc(/C=C2/N=C3CCCCCN3C2=O)cc1OC 6.08%, COc1cccc(/C=C2\N=C3CCCCCN3C2=O)c1 13.8%, O=c1/c(=C/c2ccc(O)cc2)sc2n1CCCN=2 29.1%, COc1ccc(/C=C2\N=C3CCCCCN3C2=O)cc1 3.96%, CCC1Sc2ccc(S(=O)(=O)N3CCN(c4ccccc4)CC3)cc2NC1=O (configuration not stated) -0.58%, O=C1C(=O)N(CCS(=O)(=O)c2ccccc2)c2ccc(F)cc21 3.86%, CN1CC(=O)N(CC(=O)Nc2cccc(S(=O)(=O)N3CCOCC3)c2)C1=O 4.06%, CCCc1nnc(NC(=O)C(=O)NCCN(CC)CC)s1 0.4%, COCCCNC(=O)COc1ccc(-c2nccc(-c3ccccn3)n2)cc1 4.04%, C=CCn1c(SCC(=O)N2CCCC2)nc2c([nH]c3ccccc32)c1=O 5.61%, CCCCn1c(SC(C)C(=O)c2ccc(OC)cc2)nc2cc(S(N)(=O)=O)ccc21 (configuration not stated) 17.9%, COc1cc(OC)c(C(=O)N/N=C/c2ccoc2)cc1OC 13.6%, O=[N+]([O-])c1ccccc1CNCCCCO 0.09%, O=C(NCCC1=CCCCC1)c1ccc(Cl)c(S(=O)(=O)Nc2ccccc2)c1 -7.13%, Cc1ccc(C)c(NC(=O)CN(C)C(=O)c2nn(C)c(=O)c3ccccc23)c1 6.79%, Nc1c(Cl)ncnc1N/N=C/c1cccc(O)c1 28.2%, CCOc1cc(/C=N/Nc2nnc(C)n2N)ccc1O 24.2%, COc1ccc(/C=N/Nc2nc(N3CCCCC3)nc(N3CCCCC3)n2)cc1[N+](=O)[O-] 4.11%, COc1ccc(/C=N/Nc2ncnc(Cl)c2N)cc1OC 19%, COc1ccc(/C=N/Nc2nc(N3CCCC3)nc(N3CCCC3)n2)cc1 -2.38%, CCOc1ccc(/C=N/Nc2nc(N3CCCC3)nc(N3CCCC3)n2)cc1OC -0.04%, COc1ccc(/C=N/Nc2nc(Nc3ccccc3)nc(N3CCCCC3)n2)cc1OC -16.1%, CCOc1cc(/C=N/Nc2nncc(-c3ccccc3)n2)ccc1O 8.31%, O=c1c(Cl)c(Nc2cccc(Cl)c2)cnn1-c1nc2ccccc2s1 -0.81%, COCCCNC(=O)C(C)N1c2cccc3cccc(c23)S1(=O)=O (configuration not stated) 3.72%, CCOC(=O)c1sc(=S)n(-c2ccc(OC)cc2)c1N 15.3%, Cc1ccc(CN2CCN(CC(=O)NCCCN3CCN(c4ccc(F)cc4)CC3)C2=O)cc1 3.02%, CCN1CCCC1CNC(=O)c1ccccc1Cl (configuration not stated) -13.2%, COc1cccc(NC(=O)Cn2cnc3c(oc4nc5c(cc43)CCCC5)c2=O)c1 4.45%, CCNc1nc(NCC)nc(N/N=C/c2ccc(O)c(O)c2)n1 6.9%, CCNc1nc(NCC)nc(N/N=C/c2cc(OC)c(OC)c(OC)c2)n1 9.56%, [C-]#[N+][C@H](O[C@@H]1O[C@H](CO)[C@@H](O)[C@H](O)[C@H]1O)c1ccccc1 13.8%, OCc1ccccc1O[C@@H]1O[C@H](CO)[C@@H](O)[C@H](O)[C@H]1O 10.5%
